Source: the supplement of paper PMC13380429
Values without a mark were called inactive.

Tested on: Vero E6 infected with SARS-CoV-2
Experiment: inhibition of SARS-CoV-2 cytopathic effect; higher = more antiviral protection, active = above 15
Conditions: 48 h

c1cc(-c2cnn3cc(-c4ccc(OCCN5CCCCC5)cc4)cnc23)ccn1 [dorsomorphin]
inhibition of SARS-CoV-2 cytopathic effect (1 nM): -2.38% | inhibition of SARS-CoV-2 cytopathic effect (8.33 nM): -0.08% | inhibition of SARS-CoV-2 cytopathic effect (100 nM): 2.59% | inhibition of SARS-CoV-2 cytopathic effect (833.33 nM): -0.64% | inhibition of SARS-CoV-2 cytopathic effect (10000 nM): -2.57%

Cc1nn(-c2ccccc2)c(C)c1/C=N/N1CCN(Cc2ccccc2)CC1
inhibition of SARS-CoV-2 cytopathic effect (1 nM): -4.74% | inhibition of SARS-CoV-2 cytopathic effect (8.33 nM): 0.23% | inhibition of SARS-CoV-2 cytopathic effect (100 nM): -0.84% | inhibition of SARS-CoV-2 cytopathic effect (833.33 nM): -0.98% | inhibition of SARS-CoV-2 cytopathic effect (10000 nM): -0.87%

Nc1ncnc2c1ncn2[C@@H]1O[C@H](COP(=O)(O)O)[C@@H](O)[C@H]1O [adenosine-phosphate]
inhibition of SARS-CoV-2 cytopathic effect (1 nM): -6.5% | inhibition of SARS-CoV-2 cytopathic effect (8.33 nM): -1.98% | inhibition of SARS-CoV-2 cytopathic effect (100 nM): -4.25% | inhibition of SARS-CoV-2 cytopathic effect (833.33 nM): -3.83% | inhibition of SARS-CoV-2 cytopathic effect (10000 nM): -12.6%

CN(NC(=O)CC(=O)NN(C)C(=S)c1ccccc1)C(=S)c1ccccc1 [elesclomol]
inhibition of SARS-CoV-2 cytopathic effect (1 nM): 1.66% | inhibition of SARS-CoV-2 cytopathic effect (8.33 nM): 2.35% | inhibition of SARS-CoV-2 cytopathic effect (100 nM): 18% (active) | inhibition of SARS-CoV-2 cytopathic effect (833.33 nM): 19.7% (active) | inhibition of SARS-CoV-2 cytopathic effect (10000 nM): 36.4% (active)

COc1ccc2c(c1)c(CC(=O)N1CCOCC1)c(C)n2C(=O)c1ccc(Cl)cc1
inhibition of SARS-CoV-2 cytopathic effect (1 nM): 0.39% | inhibition of SARS-CoV-2 cytopathic effect (8.33 nM): -0.48% | inhibition of SARS-CoV-2 cytopathic effect (100 nM): 1.8% | inhibition of SARS-CoV-2 cytopathic effect (833.33 nM): -0.58% | inhibition of SARS-CoV-2 cytopathic effect (10000 nM): -0.85%

O=C(O)C1CSCN1 (stereo not given) [timonacic]
inhibition of SARS-CoV-2 cytopathic effect (1 nM): -2.35% | inhibition of SARS-CoV-2 cytopathic effect (8.33 nM): -1.08% | inhibition of SARS-CoV-2 cytopathic effect (100 nM): 3.52% | inhibition of SARS-CoV-2 cytopathic effect (833.33 nM): 10.6% | inhibition of SARS-CoV-2 cytopathic effect (10000 nM): 4.51%

O=C(CBr)N1CC([N+](=O)[O-])([N+](=O)[O-])C1
inhibition of SARS-CoV-2 cytopathic effect (1 nM): 1.69% | inhibition of SARS-CoV-2 cytopathic effect (8.33 nM): -0.07% | inhibition of SARS-CoV-2 cytopathic effect (100 nM): -1.43% | inhibition of SARS-CoV-2 cytopathic effect (833.33 nM): -1.12% | inhibition of SARS-CoV-2 cytopathic effect (10000 nM): 0.95%

Nc1ncnc2c1ncn2[C@@H]1O[C@@H]2COP(=O)(O)O[C@H]2[C@H]1O [cyclic-AMP]
inhibition of SARS-CoV-2 cytopathic effect (1 nM): 3.59% | inhibition of SARS-CoV-2 cytopathic effect (8.33 nM): -0.53% | inhibition of SARS-CoV-2 cytopathic effect (100 nM): -1.76% | inhibition of SARS-CoV-2 cytopathic effect (833.33 nM): -5.14% | inhibition of SARS-CoV-2 cytopathic effect (10000 nM): 0.34%

C[N+](C)(C)CCOP(=O)(O)OC[C@H](O)CO [choline-alfoscerate]
inhibition of SARS-CoV-2 cytopathic effect (1 nM): -1.69% | inhibition of SARS-CoV-2 cytopathic effect (8.33 nM): -1.94% | inhibition of SARS-CoV-2 cytopathic effect (100 nM): -3.48% | inhibition of SARS-CoV-2 cytopathic effect (833.33 nM): -1.31% | inhibition of SARS-CoV-2 cytopathic effect (10000 nM): -2.46%

CO[C@H]1/C=C\C=C(/C)C(=O)NC2=CC(=O)C(NCCN(C)C)=C(C[C@@H](C)C[C@H](OC)[C@H](O)[C@@H](C)/C=C(\C)[C@@H]1OC(N)=O)C2=O [alvespimycin]
inhibition of SARS-CoV-2 cytopathic effect (1 nM): 0.5% | inhibition of SARS-CoV-2 cytopathic effect (8.33 nM): 1.37% | inhibition of SARS-CoV-2 cytopathic effect (100 nM): 0.62% | inhibition of SARS-CoV-2 cytopathic effect (833.33 nM): 1.28% | inhibition of SARS-CoV-2 cytopathic effect (10000 nM): 12.4%

CCn1c(=O)n(C2=C(CO)CN(CC3CCCCCCC3)CC2)c2ccccc21 [trap-101]
inhibition of SARS-CoV-2 cytopathic effect (1 nM): -2.39% | inhibition of SARS-CoV-2 cytopathic effect (8.33 nM): 1.16% | inhibition of SARS-CoV-2 cytopathic effect (100 nM): 1.23% | inhibition of SARS-CoV-2 cytopathic effect (833.33 nM): 1.48% | inhibition of SARS-CoV-2 cytopathic effect (10000 nM): -3.08%

CO[C@@]1(NC(=O)C2SC(=C(C(N)=O)C(=O)O)S2)C(=O)N2C(C(=O)O)=C(CSc3nnnn3C)CS[C@@H]21 (stereo not given in full) [cefotetan]
inhibition of SARS-CoV-2 cytopathic effect (1 nM): 0.97% | inhibition of SARS-CoV-2 cytopathic effect (8.33 nM): 1.11% | inhibition of SARS-CoV-2 cytopathic effect (100 nM): 2.32% | inhibition of SARS-CoV-2 cytopathic effect (833.33 nM): -0.94% | inhibition of SARS-CoV-2 cytopathic effect (10000 nM): 0.24%

Cc1n[nH]c(C)c1Cc1sc2c(c1C(=O)N1C[C@H](O)CO1)c(=O)n(C)c(=O)n2CC(C)C
inhibition of SARS-CoV-2 cytopathic effect (1 nM): 1.42% | inhibition of SARS-CoV-2 cytopathic effect (8.33 nM): 3.88% | inhibition of SARS-CoV-2 cytopathic effect (100 nM): 0.66% | inhibition of SARS-CoV-2 cytopathic effect (833.33 nM): 1.3% | inhibition of SARS-CoV-2 cytopathic effect (10000 nM): 1.69%

C=C[C@@H]1C[C@]1(NC(=O)[C@@H]1C[C@@H]2CN1C(=O)[C@H](C(C)(C)C)NC(=O)O[C@@H]1C[C@H]1CCCCCc1nc3ccc(OC)cc3nc1O2)C(=O)NS(=O)(=O)C1CC1 [grazoprevir]
inhibition of SARS-CoV-2 cytopathic effect (1 nM): -0.59% | inhibition of SARS-CoV-2 cytopathic effect (8.33 nM): -3.18% | inhibition of SARS-CoV-2 cytopathic effect (100 nM): -2.52% | inhibition of SARS-CoV-2 cytopathic effect (833.33 nM): 1.78% | inhibition of SARS-CoV-2 cytopathic effect (10000 nM): 1.23%

O=c1[nH]c(=O)n([C@H]2CCCO2)cc1F (racemic) [ftorafur]
inhibition of SARS-CoV-2 cytopathic effect (1 nM): 0.19% | inhibition of SARS-CoV-2 cytopathic effect (8.33 nM): -1.89% | inhibition of SARS-CoV-2 cytopathic effect (100 nM): 6.11% | inhibition of SARS-CoV-2 cytopathic effect (833.33 nM): -0.34% | inhibition of SARS-CoV-2 cytopathic effect (10000 nM): -2.89%

CCN1CCCC1CNC(=O)c1cc(S(N)(=O)=O)ccc1OC (stereo not given) [sulpiride]
inhibition of SARS-CoV-2 cytopathic effect (1 nM): 0.06% | inhibition of SARS-CoV-2 cytopathic effect (8.33 nM): -1.14% | inhibition of SARS-CoV-2 cytopathic effect (100 nM): 0.7% | inhibition of SARS-CoV-2 cytopathic effect (833.33 nM): 1.07% | inhibition of SARS-CoV-2 cytopathic effect (10000 nM): 0.685%

O=C(NCCCN1CCOCC1)c1cnn2c(-c3ccccc3)cc(-c3ccccc3)nc12 [reversan]
inhibition of SARS-CoV-2 cytopathic effect (1 nM): 12.1% | inhibition of SARS-CoV-2 cytopathic effect (8.33 nM): 0.65% | inhibition of SARS-CoV-2 cytopathic effect (100 nM): 1.42% | inhibition of SARS-CoV-2 cytopathic effect (833.33 nM): 0.17% | inhibition of SARS-CoV-2 cytopathic effect (10000 nM): -6.41%
